# Most compounds without a hit are left out; they make up all but 2.4% or so of the library.
# CHO-K1 Ca PAM: counter-screen for M1 PAMs: effect in parental CHO-K1 cells; ATP EC20, Fluo-8 calcium fluorescence; 0% at ATP EC20, 100% at ATP max; activation, % at 3 µM; hit rate 0.02% among 360,000;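 active means activation above the run cutoff, the mean activation of all test compounds plus 3 SD, cut at about 40% in these data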;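 further: peak over basal fluorescence ratio in a 140 s read after ATP addition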
# CHO-K1 Ca antag: nonselective inhibitor or artifact in parental CHO-K1 cells; AID 602250; inhibition, % at 3 µM; hit rate 0.6% among 360,000; ATP-induced calcium, Fluo-8 fluorescence;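 active means inhibition above a per-plate cutoff, the plate's mean sample inhibition plus 3 SD, cut at about 24% in these data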;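 further: 0% = DMSO plus EC80 ATP and 100% = DMSO alone without ATP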
# M1 ag: activates human CHRM1 receptor; P11229; CHO-K1 hM1, Fluo-8 calcium fluorescence, agonist mode; 0% DMSO, 100% acetylcholine EC100; activation, % at 3 µM; hit rate 0.33% among 360,000;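 active means activation above the run's mean compound activation plus 3 SD, cut at about 16% in these data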;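 further: peak over basal fluorescence ratio within a 140 s kinetic read after compound addition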
# Target sequence (P11229 whole entry, looked up): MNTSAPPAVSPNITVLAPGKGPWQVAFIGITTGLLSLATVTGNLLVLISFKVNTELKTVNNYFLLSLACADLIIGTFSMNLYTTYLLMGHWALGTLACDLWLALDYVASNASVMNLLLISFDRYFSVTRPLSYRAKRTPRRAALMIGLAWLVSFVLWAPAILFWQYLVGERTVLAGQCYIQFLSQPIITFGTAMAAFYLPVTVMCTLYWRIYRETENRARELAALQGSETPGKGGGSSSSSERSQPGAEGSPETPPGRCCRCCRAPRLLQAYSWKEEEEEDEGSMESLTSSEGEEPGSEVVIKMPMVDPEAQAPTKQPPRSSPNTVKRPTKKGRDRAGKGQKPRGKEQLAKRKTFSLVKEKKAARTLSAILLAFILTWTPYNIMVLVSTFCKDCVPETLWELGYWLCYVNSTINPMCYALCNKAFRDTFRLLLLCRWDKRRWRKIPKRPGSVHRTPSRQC
# M1 PAM: positive allosteric modulators of human M1 muscarinic receptor; P11229; CHO-K1 hM1, Fluo-8 calcium fluorescence, ACh EC20; 0% = ACh EC20, 100% = maximal ACh; activation, % at 3 µM; hit rate 0.088% among 360,000; AID 588819; in the data active means activation above about 19%, passing the limit was not always enough
# CHRM1 antagonist: blocks human M1 muscarinic receptor; CHO-K1 hM1, Fluo-8 calcium fluorescence, ACh EC80 antagonist; inhibition, % at 3 µM; P11229; hit rate 1.3% among 360,000;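 active means percent inhibition above its own plate's cutoff, namely the mean of that plate's compound wells plus 3 SD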;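 further: peak over basal fluorescence ratio during 140 s after agonist addition; 0% = ACh EC80 plus DMSO and 100% = DMSO alone without agonist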
# CHO-K1 Ca ag: nonselective activator or artifact in parental CHO-K1 cells. Fluo-8 calcium fluorescence; scaled to maximal ATP response, vehicle zero. activation, % at 3 µM. hit rate 0.48% among 360,000; in the data active means activation above about 15%;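 further: untransfected CHO-K1 host cells lacking M1 receptor as counterscreen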
# * hit, by the source's call; . = no result shown.
SMILES,CHO-K1 Ca PAM,CHO-K1 Ca antag,M1 ag,M1 PAM,CHRM1 antagonist,CHO-K1 Ca ag
CCc1ccc(CNn2cnnc2SCC(=O)NC(C)(C)C)cc1,-4,15,-2,-1,0,0
CCN(CC)CCn1c2c(c(SCC(=O)Nc3ccc(C)c(F)c3)nc1=O)CCCC2,11,-5,-8,-26,50*,0
COC(=O)CCc1c(C)[nH]c(=S)[nH]c1=O,-3,-6,8,21*,-34,0
CN(C)CC[C@@H](c1ccc(Br)cc1)c1ccccn1,-2,6,-8,-26,42,0
COCCCNC(=O)c1cccc2c(-c3ccnn3C)coc12,-8,15,1,-6,8,0
c1ccc(C[C@H]2CN=C(Nc3ccccc3)N2CC2CCCC2)cc1,11,-10,.,.,.,3
CC(C)c1ccccc1NC(=O)COc1ccc(C(=O)NCCc2ccccc2)cc1,14,4,-7,3,-2,3
CN(C)c1ccc(/C=C(\C#N)C(=O)Nc2nc3c(s2)CCN(Cc2ccccc2)C3)cc1,-29,17,21*,-12,35*,15
Cc1ccc(C(=O)Oc2ccccc2N2CCOCC2)cc1,8,-4,-2,1,-3,20*
CC(C)Oc1cccc(C(=O)C2CCCN(Cc3cnc(N4CCCC4)s3)C2)c1 (stereo not drawn),19,-1,-14,-12,2,3
COC(=O)N1CCCCC1c1cc(C(=O)Nc2ccccc2Cl)no1 (stereo not drawn),10,-10,2,28*,-23,1
O=C(C(=Cc1ccccc1)CN1CCCCC1)c1ccccc1,28,-18,-8,-27,39*,1
Cc1ccc(-c2c(C(=O)N/N=C/c3ccc(OC(C)C)cc3)nnn2-c2nonc2N)cc1,18,-8,11,15,0,14
CC1(C)CC(=O)C(C=Nc2ccccc2Sc2ccccc2)=C(O)C1,1,-3,-6,-26,63*,0
CCOc1ncccc1C(=O)OCC(=O)NC(=O)c1ccccc1,12,-18,-3,0,2,1
O=c1cc(-c2ccccc2)nc(/C=C/c2ccccc2)[nH]1,17,-2,10,10,-6,17*
O=C(c1cc2ccccc2o1)N1CCCCCC1,12,-6,-6,5,-26,0
CC(C)CCN1CCC[C@]2(N[C@H](c3ccc(C(F)(F)F)cc3)[C@@H]3C(=O)N(Cc4ccccc4)C(=O)[C@@H]32)C1=O,24,-5,-10,6,-19,5
COc1cccc(CC2(CO)CCN(Cc3ccc(NC(C)=O)cc3)CC2)c1,11,-4,-5,-9,16,0
CC(=O)C1=C(O)C(=O)N(c2ccc(C)cc2)C1c1ccc([N+](=O)[O-])cc1 (stereo not drawn),15,14,-6,12,1,16*
OC(CN1CCCCC1)CN(c1ccccc1)c1ccccc1 (stereo not drawn),-5,11,-10,-25,51*,0
C=CCn1c2ccccc2c2nnc(SCN3C(=O)c4ccccc4C3=O)nc21,14,5,0,-22,46*,6
COc1cc(/C=N/NC(=O)C(=O)/C=C2\NC3(CCCC3)Cc3ccccc32)ccc1O,14,7,22*,9,-4,13
COC(=O)c1cc2ccsc2n1Cc1cc(=O)n2ccccc2n1,-3,-3,-12,-37,77*,1
CCCOc1ccc(OC(=O)c2ccc(Br)o2)cc1,2,13,45*,-8,17,3
COC(=O)C1(c2ccccc2)NC(c2cccs2)C2C(=O)N(C)C(=O)C21 (stereo not drawn),9,-9,-1,3,0,0
COc1ccccc1C(=O)Nc1nc2ccccc2s1,15,-3,-6,-17,31*,1
C=CCn1c(-c2cc(-c3ccccc3)sc2N)n[nH]c1=S,-7,-5,-4,1,4,0

# From PubChem BioAssay
